Sampled rows, rich in hits. Any-hit rate of the full collection: about 7.8%.
Luciferase inh = inhibitors of firefly luciferase; 2.2% of 72,000 active; purified firefly luciferase, luminescence, 8 min; Potency, µM (highest dose often 57.1 µM), for the others: at the highest dose activity change, negative = inhibition, hits mostly inhibitors; P08659; also: % is scaled to controls: 0 for no effect and ±100 for the full control effect; nearly all actives have a fitted effect of over 40% in size
Target sequence (P08659 whole entry, looked up): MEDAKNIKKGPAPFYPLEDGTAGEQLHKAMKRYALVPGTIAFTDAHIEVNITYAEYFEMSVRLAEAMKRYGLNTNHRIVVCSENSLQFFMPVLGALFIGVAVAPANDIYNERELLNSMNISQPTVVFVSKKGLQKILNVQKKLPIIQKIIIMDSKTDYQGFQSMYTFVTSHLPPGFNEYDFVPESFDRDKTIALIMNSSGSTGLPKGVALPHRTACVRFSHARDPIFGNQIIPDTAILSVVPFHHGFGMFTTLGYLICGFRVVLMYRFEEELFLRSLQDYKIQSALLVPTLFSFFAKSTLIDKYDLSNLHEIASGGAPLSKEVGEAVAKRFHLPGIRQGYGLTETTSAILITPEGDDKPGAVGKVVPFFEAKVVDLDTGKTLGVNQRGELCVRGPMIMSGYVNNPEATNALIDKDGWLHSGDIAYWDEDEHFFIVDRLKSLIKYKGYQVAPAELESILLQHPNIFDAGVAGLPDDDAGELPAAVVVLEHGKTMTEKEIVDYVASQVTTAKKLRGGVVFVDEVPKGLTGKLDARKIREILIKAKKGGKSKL
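Compounds were tested as concentration series (qHTS) against purified P. pyralis luciferase with luciferin and 10 uM ATP in 50 mM imidazole pH 7.2, 50 mM KCl, 7 mM MgCl2, 0.01% Tween 20, 0.05% BSA. Luminescence was read after 8 min at ambient temperature.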
TSHR ag = activates the human thyroid stimulating hormone receptor | Potency, µM (doses to about 57.1 µM), for the others: at the top dose activation, most hits filed as activators | HEK293-CNG-TSHR cells (CNG channel as cAMP sensor), membrane potential dye, cAMP | 0.48% of 73,000 active; active = well fitted activation curve with a large enough effect in the main read-out, with a control signal flat, not every such curve was filed as active; inconclusive = small, poorly fitted or top-dose-only effect, or a change in a side signal; inactive = no such curve, though single readings can be large or run the other way; % of control where 0% means no effect;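 also: the control signal comes from parental cells without the receptor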
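HEK 293 cells stably expressing TSHR and a modified CNG channel, with CNG-only parental cells as counterscreen, were preloaded 60 min at room temperature with membrane potential dye containing 100 uM RO 20-1724. Compound exposure was 30 min, and depolarization was read as fluorescence at 590 nm.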
15-hLO inh = 15-hLO (ALOX15) enzyme inhibition | purified 15hLO-1, xylenol orange hydroperoxide absorbance | P16050 | Potency, µM (top dose mostly 57.1 µM), for the others: at the highest dose activity change, negative = inhibition, most hits filed as inhibitors | AID 887 | 1.4% of 74,000 active; also: % is scaled to controls: 0 for no effect and ±100 for the full control effect; nearly all actives have a fitted effect of over 55% in size
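Compounds were preincubated 15 min at room temperature with 40 nM purified human enzyme (25 mM Hepes pH 7.5, 0.01% Triton X-100); 50 uM arachidonic acid reacted 6 min. Fe-xylenol orange detection, 30 min, absorbance ratio 573/405 nm.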
PK Bst = alters activity of Bacillus stearothermophilus pyruvate kinase; purified pyruvate kinase, luminescence ATP production; ribose 5-phosphate activator present at AC10; Potency, µM; 1.2% of 51,000 active; in the data active = potency below about 11 µM; inconclusive = mostly about 12 µM to 25 µM;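 the screen sought inhibitors and activators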;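 also: scaled between full activation by ribose 5 phosphate and full inhibition by luteolin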
Tau fil binding = tau filament binding; P10636; recombinant tau filaments, thioflavin S fluorescence, 15 h; filaments grown with octadecylsulfate alongside compound; Potency, µM (highest dose often 57.1 µM), inactives show top-dose activity change, negative = inhibition; 2% of 71,000 active; AID 596;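 also: % is scaled to controls: 0 for no effect and ±100 for the full control effect; actives lower thioflavin S fluorescence by blocking filaments or displacing dye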
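Quantitative HTS: thioflavine S signal from ODS-induced tau filaments, excited at 450 nm, emission 510 nm. Conditions: 1 uM tau, 30 uM ODS, 15 h at 37 C, pH 7.4.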
HEK293 cAMP ctrl = raises cAMP in parental HEK293 cells, TSHR agonist counter-screen. parental HEK293 CNG cAMP sensor, membrane potential fluorescence. Potency, µM (series often up to 57.1 µM), inactives show at the highest dose activation, usual class: activators. 2.5% of 73,000 active; also: % of control where 0% means no effect; nearly all actives have a fitted effect of over 55% in size
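Parental HEK 293 cells stably expressing a modified CNG channel (no TSHR) report cAMP rise as membrane depolarization. Membrane potential dye with 100 uM RO 20-1724 was loaded for 60 min at room temperature, then compound added for 30 min; fluorescence read at 590 nm.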
Numbers without * were called inactive; i = inactive; ? = inconclusive; . = no result given; [ ] = another dose, or the depositor's remark. Unless noted, calls follow the shape of the dose curve; as a rule, active = well fitted curve in the direction sought with a large enough effect; inconclusive = small, poorly fitted or top-dose-only effect, or another doubt; inactive = no such curve, though single readings can be large; an effect the other way counts as inactive or inconclusive. Potency is read from the fitted curve at half-maximal effect.

SMILES	Luciferase inh	TSHR ag	15-hLO inh	PK Bst	Tau fil binding	HEK293 cAMP ctrl
O=C(c1cc(Br)ccc1O)c1cc(Br)ccc1O	7%[11.4 µM]	-4%[11.4 µM]	?	.	?	-8%[11.4 µM]
NS(=O)(=O)c1cc(C(=O)O)c(O)c2ccccc12	3%[11.4 µM]	3%[11.4 µM]	6%[11.4 µM]	.	4%[11.4 µM]	7%[11.4 µM]
O=C(O)CCc1nc(-c2ccccc2-n2cccc2)no1	2%[11.4 µM]	6%[11.4 µM]	7%[11.4 µM]	.	-1%[11.4 µM]	10%[11.4 µM]
N#Cc1cccc(-c2nc(NCc3cccnc3)c3ccccc3n2)c1	2%[2.29 µM]	.	-20%	.	25%	-11%
CN(Cc1ccccc1)Cc1nc2c(c(=O)n(C)c(=O)n2C)n1CCc1ccccc1	2%	?	-5%	>57	14%	13µM*
O=C(CSc1nnnn1C1CCCC1)c1ccc2c(c1)OCCO2	7.9µM*	?	-2%	i	5%	?
COc1cc(OC)cc(C(=O)NCCN2CCOCC2)c1	0%	2%	10µM*	>57	-5%	9%
CCOC(=O)c1cc2cc(OC)ccc2[nH]1	-29%[25.5 µM]	.	.	i	.	.
O=C(Nc1ccccc1C(=O)O)c1ccc2ccccc2n1	.	6%	-6%	.	.	-3%
COC(=O)[C@@H]1C(O)[C@@H](C(=O)OC)[C@H](C)N(C)[C@@H]1C (stereo partly drawn)	1%[11.4 µM]	-4%[11.4 µM]	1%[11.4 µM]	.	9%[11.4 µM]	-2%[11.4 µM]
c1ccc(-c2c3ccccc3nc3[nH]c4ccccc4c23)cc1	.	?	.	.	26%	10µM*
CC(=O)OCC1OC(C#CCC2CCCCC2)C=CC1OC(C)=O (stereo not drawn)	.	1%[11.4 µM]	9%[11.4 µM]	.	.	8%[11.4 µM]
Cc1cnc(CNc2ncncc2-c2ccc3c(c2)OCO3)cn1	1%[2.29 µM]	7%	2%	.	-8%	8%
Cc1cc(C)n(-c2nc(NCCO)c3c4c(sc3n2)CCCC4)n1	-15%	16%	60%	.	51%	17%
C=C(C)COc1ccc2c3c(c(=O)oc2c1OCC(=C)C)CCC3	-7%	?	-9%	.	23%	25µM*
CCOc1ccc(OCc2cccc(C(=O)N3CCOCC3)c2)cc1	5µM*	6%	3%	8.5*	0%	3%
O=C(Nc1ccc2nc(-c3cccs3)[nH]c2c1)c1ccco1	10µM*	12%	-4%	9.5*	-6%	10%
COc1ccc(S(=O)(=O)NCc2ccc3c(c2)OCO3)cc1C(=O)O	1%	-14%	5%	.	9%	6%
CN(Cc1ccco1)c1nc(-c2ccccc2C(F)(F)F)nc2ccccc12	-1%[2.29 µM]	?	16µM*	.	0%	10µM*
NC1(C(=O)O)C[C@H](C(=O)O)[C@H](C(=O)O)C1 (stereo partly drawn)	3%	-1%	-14%[25.6 µM]	.	?	2%
Cc1cccc(NC(=O)c2cnc3sccn3c2=O)c1	10µM*	37%	-7%	.	-10%	8%
CN(C)C(=O)c1ccc(-c2ccc3ncnc(NC4CCNCC4)c3c2)cc1	0%[2.29 µM]	-2%	2%	.	7%	-13%
O=C(c1ccccc1F)N1CCN(c2ccccc2F)CC1	-1%	-3%	0%	>57	2%	2%
COc1ccc(OC2C=CC(C#Cc3ccc(Br)cc3)OC2CO)c(C(C)(C)C)c1 (stereo not drawn)	.	4%[11.4 µM]	-30%[11.4 µM]	.	.	9%[11.4 µM]
O=C(CN1CCOc2ccccc21)N1CCN(c2cccc(Cl)c2)CC1	-1%	0%	-19%	.	9%	0%
SMILES	Luciferase inh	TSHR ag	15-hLO inh	PK Bst	Tau fil binding	HEK293 cAMP ctrl
O=C(C1CC(c2ccccc2O)=NO1)N1CCCC1 (stereo not drawn)	-2%	0%	20µM*	>57	41%	4%
COC(=O)C1=C(C)N=c2s/c(=C/c3cccs3)c(=O)n2C1c1cccs1 (stereo not drawn)	0%	-8%[11.4 µM]	5%	>57	1µM*	9%
CC(=Nc1ccc(O)cc1)c1sc2ccccc2c1O	7.9µM*	?	-17%	?	-4%	?
O=C(/C=C/Nc1cccc(O)c1)c1ccccc1	2µM*	-6%	13µM*	.	-5%	10%
CCC(=O)Nc1nonc1-c1nc2ccccc2n1Cc1ccccc1	0%	?	-17%	>57	64%	20µM*
CC(=O)CCc1oc2ccc(NC(C)=O)cc2c1-c1ccc(C)o1	?	.	16µM*	>57	8%	3%
COc1ccc(CC(=O)Nc2cccc(-c3nnc(-c4cccc(C)c4)o3)c2)cc1OC	?	?	-14%	.	i	?
c1cnc2c(SCc3ccc(-c4nnco4)cc3)cccc2c1	-14%	29%	0%	2.4*	271%	8%
O=[N+]([O-])c1cc(N(CCO)CCO)ccc1NCCO	.	?	-21%	.	-13%	25%
N#Cc1c(NC(=O)CSC2=NCCS2)sc2c1CCCC2	1%	?	-16%	>57	4%	?
COc1cccc(-c2nc(CS(=O)(=O)CC(=O)NCc3ccccc3OC)c(C)o2)c1	4%	?	0%	.	20%	?
O=c1cc(-c2ccccc2)nc2n1Cc1ccccc1-2	-7%	20%	3%	0.88*	30%	10%
CS(=O)(=O)N1CCc2cc(C(=O)OCC(=O)c3ccccc3)ccc21	13µM*	.	-5%	.	43%	15%
CCOc1cc(NC(=O)c2ccco2)c(OCC)cc1NC(=O)Cc1cccc(OC)c1	-1%	3%	?	>57	10µM*	-9%
CCOc1cccc(C(=O)Nc2cccc(-c3nc4ncccc4o3)c2C)c1	-4%	?	0%	.	25%	?
CCN(CC)c1ccc(NC(=O)c2cncc(Br)c2)cc1	-25%	?	-8%	>57	20µM*	-31%
C=C1C(=O)OC2C1CC/C(C)=C/CCC1(C)OC21 (stereo not drawn)	.	.	-5%	.	.	.
CN(C)c1ccc(NC(=O)c2cccc(N3C(=O)CCC3=O)c2)cc1	13µM*	-1%	-26%	.	-10%	-1%
Nc1ccc(-c2n[nH]c(=O)c3ccccc23)cc1N	-14%	8%	?	>57	16µM*	-3%
CN(CCO)Cc1ncccc1O	2%[11.4 µM]	1%[11.4 µM]	5%[11.4 µM]	.	14%[11.4 µM]	-1%[11.4 µM]
COc1ccc(-c2nn3c(-c4ccccc4)nnc3s2)cc1	-2%	?	-15%	3.4*	203%	?
COc1ccc(-c2cc(C(=O)NCCN3CCOCC3)c3ccccc3n2)cc1	?	-5%	-7%	i	-4%	7%
